# What was measured:
# Test in all cases: PBM binding z-score (relative to random genomic background probes); higher = stronger binding; sequences stand for … in GC…GCGATTGACAGCGTAGAATGAAGG
# [1] = test system: PPARg:RXRa DBDmut IVT, anti-RXR (DBD mutation: RXRa K156A/R161A, NR concentration 270 nM, RXRa partner concentration 90 nM)
# Procedure, shortened: (§1)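 For binding z-scores, the reference was random background probes on custom Agilent 4×180K protein-binding microarrays. These arrays were incubated 1 h with ligand-free nuclear receptor dimers in PBS pH 7.4, 2% milk, 0.02% Triton X-100, 1 mM DTT, 0.2 mg/mL BSA and 0.4 mg/ml salmon testes DNA. Fluorescence was scanned after antibody detection of each partner (one per run) and regression-normalized.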
# [2] = test system: PPARg:RXRa IVT, anti-PPARg (NR concentration 270 nM, RXRa partner concentration 90 nM)
# Procedure, shortened: as §1
# [3] = test system: PPARg DBDmut:RXRa IVT, anti-PPARg (DBD mutation: PPARg1 K132A/R137A, NR concentration 270 nM, RXRa partner concentration 90 nM)
# Procedure, shortened: as §1
# [4] = test system: PPARg DBDmut IVT, anti-PPARg (DBD mutation: PPARg1 K132A/R137A, NR concentration 270 nM)
# Procedure, shortened: as §1
# [5] = test system: PPARg homodimer (NR concentration 180 nM)
# Procedure, shortened: as §1
# [6] = test system: PXR:RXRa (NR concentration 270 nM, RXRa partner concentration 90 nM)
# Procedure, shortened: as §1
# [7] = test system: PXR homodimer (NR concentration 270 nM)
# Procedure, shortened: as §1
# [8] = test system: RARa:RXR (NR concentration 270 nM, RXRa partner concentration 90 nM)
# Procedure, shortened: as §1
# [9] = test system: RARa homodimer (NR concentration 270 nM)
# Procedure, shortened: as §1
# [10] = test system: RARb homodimer (NR concentration 270 nM)
# Procedure, shortened: as §1
# [11] = test system: RARg:RXRa (NR concentration 270 nM, RXRa partner concentration 90 nM)
# Procedure, shortened: as §1
# [12] = test system: RARg homodimer (NR concentration 270 nM)
# Procedure, shortened: as §1
# [13] = test system: RXRa DBDmut IVT, anti-RXR (DBD mutation: RXRa K156A/R161A, NR concentration 90 nM)
# Procedure, shortened: as §1
# [14] = test system: RXRa homodimer (NR concentration 180 nM)
# Procedure, shortened: as §1
# [15] = test system: THRa:RXRa (NR concentration 90 nM, RXRa partner concentration 90 nM)
# Procedure, shortened: as §1
# [16] = test system: THRa homodimer (NR concentration 90 nM)
# Procedure, shortened: as §1
# [17] = test system: VDR homodimer (NR concentration 270 nM)
# Procedure, shortened: as §1
Sequence,PBM binding z-score [1],PBM binding z-score [2],PBM binding z-score [3],PBM binding z-score [4],PBM binding z-score [5],PBM binding z-score [6],PBM binding z-score [7],PBM binding z-score [8],PBM binding z-score [9],PBM binding z-score [10],PBM binding z-score [11],PBM binding z-score [12],PBM binding z-score [13],PBM binding z-score [14],PBM binding z-score [15],PBM binding z-score [16],PBM binding z-score [17]
TAGCCTAGGTCAGATCGGGCCAGTCTACGCTATA,0.403,1.41,-0.912,-0.787,-0.159,1.18,-0.895,1.05,-1.11,2.16,2.51,3.36,-0.601,1.31,4.1,-0.0683,-0.368
CCTACTGGGCCAAAAATGTCATTGATGCCGATAA,2.92,2.47,-0.355,-0.43,-0.472,-0.383,-0.24,-0.612,0.0407,-0.0192,-0.247,0.087,-0.297,-0.234,-0.288,-0.816,-0.383
CCTTACCGGTCAAGGTTATAGCACGGGTGGTACG,-0.499,0.825,-0.737,-0.375,1.58,1.16,0.299,1.3,0.889,2.84,2.53,3.33,-0.447,1.46,1.74,0.941,0.853
CGTCCAAGGTCAACGCTAGGTCAGTGAAAGCATT,3.48,4.66,-0.0404,0.201,6.46,5.11,1.66,6.35,2.52,5.38,7.88,7.21,3.69,6.38,4.61,3.53,2.6
ATCGGAAGGTCGAGGTGAGTATAGAGAAAGGGAA,0.383,1.36,0.811,0.693,1.44,1.1,0.218,1.59,0.522,2.14,2.38,2.75,0.14,2.25,2.28,0.964,0.543
CAAAATAGGTCAAGGTCAAAGTCGGTTTGTGCCA,7.7,8.26,1.72,1.63,4.28,5.51,2.04,5.42,1.28,5.46,6.53,7.1,2.89,6.48,4.48,3.55,3.72
CATACCGGGTCAGCTAGGCCAGAGTAGGGACGGC,1.21,2.82,0.167,0.0787,0.359,1.05,-0.232,1.76,-0.125,2.34,3.47,3.83,-0.0713,3,2.53,0.906,0.395
CCTACTGGGCCATTCAGAGGACATTGATCATATG,4.5,3.41,0.559,-0.35,-0.295,-0.327,0.096,-0.457,-0.467,0.736,0.858,0.53,-0.28,-0.174,0.676,0.238,0.541
CGAACTAGGTCAGAACAGGACATTGAAGGATGAT,7.08,7.32,2.82,2.2,1.27,1.96,0.214,1.66,0.708,2.12,2.57,3.4,0.96,1.41,3.72,0.36,0.369
AATACAGGGACATCGTAGGCCAGAGTACGCACAG,-0.376,0.372,0.226,0.0255,-0.207,-0.16,0.0295,-0.225,0.123,0.605,0.131,0.818,0.223,-0.000453,1,0.426,0.53
ACAGACAGGTGAGTGAAGGTCACTCAGCTGGACG,0.842,2.27,0.253,0.153,1.49,3.66,0.106,2.82,0.0123,3.64,3.32,3.72,-0.197,2.89,3.41,0.198,0.819
CGTCAAAGTTCAACTAAGGTAACGTATAGCACGC,0.646,2.49,2.35,1.51,3.82,5.78,5.22,4.65,2.34,4.33,5.92,6.62,4.32,4.78,5.26,1.89,4.37
CGTCTAAGGTCAGCAGGTCAGTGAAAGCGACGTG,3.72,3.7,0.756,0.144,5.12,4.16,0.612,5.94,2.05,5.24,6.82,7.53,3.01,6.01,4.47,3.96,1.86
CGTCCAAGGGCAGCAGGTCAGTGAAAGCGACGTG,0.8,0.701,-0.933,-1.17,0.592,0.274,-0.825,0.723,-0.64,2.99,2.31,2.9,0.247,0.676,1.28,-0.115,0.0968
